Compounds with a hit are over-represented: about 7.2% of the library has one in this group of screens.
Marburg entry inh: inhibitors of Marburg virus binding or cell entry. Marburg virus pseudotyped entry inhibition, cell reporter. Potency, µM (series often up to 37.8 µM), for inactives: at the highest dose activity change, negative = inhibition, actives largely listed as inhibitors. 1.8% of 300,000 active. AID 540276; calls by dose curve; tested in HEK293 cells
Sm TGR block: blocks Schistosoma mansoni thioredoxin glutathione reductase; Q962Y6; purified TGR, DTNB reduction, TNB absorbance 405 nm; Potency, µM (titrated, usually from 114 µM), without a hit: at the top dose activity change, negative = inhibition, actives largely listed as inhibitors; 3% of 360,000 active; AID 485364; further: nearly all actives have a fitted effect of over 60% in size
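TGR 20 nM + NADPH 100 uM (dispensed conc.), cpd preinc 15 min RT; start with NADPH (500 uM addition) then DTNB (15 mM addition). Kinetic TNB absorbance, 405 nm filter. Four-parameter Hill fit across titration.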
HCV inh: blocks hepatitis C virus. Potency, µM (doses to about 41.8 µM), without a hit: at the highest dose activity change, negative = inhibition, actives largely listed as inhibitors. Huh7.5.1 HCVcc-Cre infection, luciferase reporter, 44 h. AID 651820. 3.4% of 340,000 active
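Luciferase read-out (15 sec integration) after a 15 min room-temperature substrate step quantifies HCVcc-Cre infection. Cells, 1,000 per well, had compound added 4 h post-plating, then virus at ~0.5 moi, and were cultured 44 h.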
FMDV antiviral: blocks foot and mouth disease virus; FMDV antiviral cell-based qHTS; Potency, µM (titrated, usually from 57.9 µM), for inactives: at the top dose activity change, negative = inhibition, most hits filed as inhibitors; 1.2% of 410,000 active; calls by dose curve; tested in HEK293T cells; further: read-out not given here; nearly all actives have a fitted effect of over 45% in size
Lassa entry inh: Lassa virus entry inhibition. Lassa virus pseudotype entry inhibition, cell reporter. Potency, µM (top dose mostly 37.9 µM), inactives show at the top dose activity change, negative = inhibition, most hits filed as inhibitors. 1.2% of 300,000 active; calls by dose curve; tested in HEK293 cells; further: nearly all actives have a fitted effect of over 50% in size
RE007 growth inh: less growth of the S. pombe RE007 Vpr strain. S. pombe RE007 Vpr strain, BacTiter-Glo ATP luminescence, 24 h. Potency, µM (doses to about 92.2 µM), without a hit: at the highest dose activity change, negative = less growth, actives largely listed as inhibitors. 0.21% of 360,000 active. AID 651644; active means well fitted falling curve with a large enough effect; inconclusive means small, poorly fitted or top-dose-only effect; inactive means no such curve, though single readings can be large or run the other way; further: nearly all actives have a fitted effect of over 50% in size
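Fission yeast strain RE007, carrying one chromosomally integrated HIV-1 vpr copy, was seeded at OD 0.01 in PMG+AL medium with 23 nL pinned compound. After 24 h at 30 °C and 99% humidity, viability was read by BacTiter-Glo luminescence.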
Active calls of the source: *; u = inconclusive; x = not tested or not shown; ! = not active in a repeat; [ ] = another dose, or the depositor's remark. Unless noted, the call rests on the fitted dose curve; in most records, active means well fitted curve in the direction sought with a large enough effect; inconclusive means small, poorly fitted or top-dose-only effect, or another doubt; inactive means no such curve, though single readings can be large; an effect the other way counts as inactive or inconclusive. On the % scale 0 is the no-effect control and ±100 the full control effect; potency means the concentration at half of the fitted maximal effect.

SMILES	Marburg entry inh	Sm TGR block	HCV inh	FMDV antiviral	Lassa entry inh	RE007 growth inh
CCN1C(=O)NC(c2cccc(F)c2)C(C(=O)OC)=C1C (configuration not stated)	19%[14.2 µM]	x	x	x	x	x
Cc1ccc(NC(=O)c2ccc(S(=O)(=O)N3CC(C)CC(C)C3)cc2)cc1S(=O)(=O)N1CCOCC1 (configuration not stated)	x	x	7.9µM*	u	x	0%
O=c1ccc2cc3c([nH]c4ccc(Br)cc43)oc-2c1O	0%	56µM*	2%	x	x	x
NCCCCCCNS(=O)(=O)c1cccc2ccccc12	x	x	x	40%	x	x
CC(C)Oc1ccccc1C1CC(=O)Nc2cc3c(cc21)OCO3 (configuration not stated)	6.5µM*	5%	11µM*	u	u	13%
Cc1ccc(NC2=NC(c3ccccc3)n3c(nc(C)cc3=O)N2)c(C)c1 (configuration not stated)	4%	25µM*	23%	-2%	0%	4%
CCOC(=O)c1c(-c2ccco2)csc1NC(=O)COC(=O)c1cnc(C)cn1	19%	28µM*	-13%	-11%	2%	7%
Cc1oc(/N=C/c2ccccc2)c(C#N)c1C	1%	-3%	-12%	43%	18%	16%
CCOC(=O)c1c(-c2cccs2)csc1NC(=O)CC(C)C	-14%	-3%	u	-7%	-16%	-5%
c1ccc(-[n+]2nc(Nc3cccc4ccccc34)sc2-c2c3ccccc3cc3ccccc23)cc1	x	-17%	3.5µM*	-9%	x	-18%
O=C(CCCN1C(=O)/C(=C/c2ccccc2OC(F)F)SC1=S)Nc1cccnc1	u	x	11µM*	u	u	-1%
Cc1ccc2c(CN3CC(C)CC(C)C3)cc(=O)oc2c1 (configuration not stated)	-19%	89µM*	7%	3%	-17%	2%
COCCn1c(=O)c(CCc2ccccc2)nc2cnc(N3CCOCC3)nc21	x	x	x	-3%	x	x
Cc1c2c(cc3c1[nH]c1ccccc13)C=NCC2	u	x	10µM*	-6%	8%[46.1 µM]	2%
CCCn1cc(C(=O)OCC)c(=O)c2cc(F)c(F)cc21	u	11%	-8%	-6%	10%	0%
COc1cc(OC)c2c(-c3cccc(-c4ccc(NC(C)=O)cc4)c3)cc(=O)oc2c1	x	x	u	4%	x	5%
CC(=O)c1sc(-c2ccccc2)cc1N	2%[46.1 µM]	-3%	8.9µM*	13%	u	-16%
Cc1ccc(C(=O)Nc2nc(-c3ccccn3)cs2)cc1S(=O)(=O)N1CCOCC1	x	0%	5.6µM*	u	x	9%
O=C(NCc1ccco1)C1CCCCC1	-6%	x	21%	-18%	6%	0%
Cc1cc(C)cc(Cn2ncc(Cl)c(Cl)c2=O)c1	11µM*	2.8µM*	u	28µM*	u	-27%
Cc1cccc(NC(=O)C2C3C=CC(O3)C2C(=O)O)c1 (configuration not stated)	x	11µM*	x	x	x	x
COc1ccc(-n2cc(C(=O)OCc3ccc(F)c(F)c3)c3ccccc3c2=O)cc1	x	0%	x	-12%	0%[46.1 µM]	x
CC1=C(C(=O)Nc2ccccc2C)C(c2cccs2)n2nc(SCc3cc(C)ccc3C)nc2N1 (configuration not stated)	x	4%	x	0%	-3%[46.1 µM]	x
CCN1C(=O)C(=O)c2cc(C)ccc21	x	x	-8%	-3%	x	-3%
CCOC(=O)C1(CCOc2ccccc2)CCN(Cc2cccc(-n3cccn3)c2)CC1	u	0%	13µM*	u	u	2%
SMILES	Marburg entry inh	Sm TGR block	HCV inh	FMDV antiviral	Lassa entry inh	RE007 growth inh
Cc1ccc(NC(=O)C2CCCN(C(=O)c3ccc(Cl)cc3)C2)cc1S(=O)(=O)N1CCOCC1 (configuration not stated)	u	2%	4µM*	u	u	12%
COc1ccc(S(=O)(=O)N2CCC(Oc3ccc(-n4cnnn4)cc3)CC2)cc1OC	-18%[46.1 µM]	0%	x	-29%	-2%[46.1 µM]	x
Cc1cc(C)c2c(CN(Cc3ccccc3)Cc3ccccc3)cc(=O)oc2c1	x	x	x	-9%	22µM*	17%
COc1ccc(S(=O)(=O)N2CCN(C3CCN(Cc4ccccc4)CC3)CC2)cc1	u	50µM*	u	-25%	5%	-6%
O=C(NCc1ccccc1)c1c(Cl)nc(Cl)c(Cl)c1Cl	u	-10%	13µM*	-14%	-26%	8%
Oc1c(Cl)cc(Cl)cc1C1=NNC(c2ccc(Cl)cc2)C1 (configuration not stated)	u	3.2µM*	-6%	-2%	-19%	1%
COC(=O)C1CCN(c2csc3ccc(C)cc3c2=O)CC1	x	2%	x	27%	19%[46.1 µM]	x
Cc1ccc2nc(NC(=O)CSCC(=O)OCC(=O)c3ccccc3)sc2c1	u	u	2%	u	5.8µM*	-1%
COc1ccc(CNC(=O)C(C)n2ccc3cc(S(=O)(=O)N4CCCC4)ccc32)cc1OC (configuration not stated)	x	2%	x	-22%	2%[46.1 µM]	x
COc1cccc(C2C(C(=O)Nc3ccc(Cl)cc3)=C(C)Nc3c(C(=O)Nc4ccccc4)cnn32)c1OC (configuration not stated)	u	0%	x	u	u	x
Cc1cc(C)n(-c2nc(Nc3ccccc3C(F)(F)F)nc(-n3nc(C)cc3C)n2)n1	10µM*	-2%	5.6µM*	u	u	31%
Cc1cc(C)c2c(=O)n3c(nc2c1)C(Cc1ccccc1)NC(=O)c1cccnc1-3 (configuration not stated)	x	x	x	-10%	x	7%
CCOc1ccccc1N1C(=O)CN(Cc2ccc(OC)c(OC)c2)C1=S	x	-24%	13µM*	-23%	x	-25%
O=C1N/C(=N/N=C/c2ccc(O)cc2)SC1Cc1ccccc1 (configuration not stated)	0%	1%	23%	5%	1.5µM*	5%
CCn1c(=O)c(C(=O)NNC(=O)c2ccccc2F)c(O)c2ccccc21	u	0%	u	15%	u	-6%
COc1ccc(Cl)cc1Nc1nc(-c2sc(NC(=O)c3ccco3)nc2C)cs1	x	11%	2.5µM*	-23%	x	-6%
Cc1nc2c3ccccc3n(CCN3CCCCC3)c2s1	-6%	-4%	-27%	x	x	x
CCc1cccc(C)c1NC(=O)Cn1ccn(Cc2ccc(Cl)cc2)c(=O)c1=O	x	-3%	x	-4%	1%[46.1 µM]	x
COc1ccc(NC(=O)COc2ccccc2Cc2ccccc2)cc1S(N)(=O)=O	u	7%	10µM*	u	u	-5%
CCOc1ccc(CC(=O)Nc2c(C(=O)c3ccc(C)cc3)oc3ccccc23)cc1OCC	u	-2%	x	0%	14%[46.1 µM]	x
CCOC(=S)SCC(=O)Nc1ncc(C)s1	u	12%	u	25µM*	7%	11%

Assay outcomes from PubChem BioAssay.
